The nature of assay [1]: SK-BR-3 cell growth inhibitors, pilot screen, 24 h, human (AID 572;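 active means viability at or below 10% of carrier control in both of two separate runs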;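 further: compound exposure lasted between 18 and 24 h rather than exactly 24 h; 100% = carrier-treated control wells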). To be noted: SK-BR-3 viability, CellTiter-Glo luminescence, at 10 µM, stronger effect = lower value. A general note: Cellular ATP, detected with luciferase, serves as a proxy for viable cell number.
Assay [2] in a line: HUVEC growth inhibition – cell-based, human, primary screen (AID 575;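 active means viability at or below 30% in both replicate assays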;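 further: 100% = median of untreated cell wells with 0.1% DMSO on each plate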). To be noted: HUVEC proliferation, CellTiter-Glo luminescence, 72 h; at 10 µM; stronger effect = lower value.
Assay [3] is described as follows: reversal of MRP1-mediated doxorubicin resistance, pilot screen, H69AR cells, doxorubicin co-treatment (AID 601;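 active means viability loss from added drug above about 55%, and viability with drug at most 40%, in both replicates, limit read from the data, passing the limit was not always enough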). The following applies: CellTiter-Glo, 72 h, at 10 µM; for differential viability (reversal): stronger effect = higher value.
Assay [4] can be described thus: 384-well plate pilot, post-Golgi transport modulator project, inhibition of yeast transport mutant growth (AID 636; in the data active means inhibition above about 31%). To be noted: absorbance 615 nm, about 18 h, stronger effect = higher value.
Assay [5] is described as follows: growth suppression of yeast trafficking mutant, preliminary HTS, modulators of trafficking downstream of Golgi apparatus project, 1536-format plate, OD 615 nm (AID 637; in the data active means inhibition above about 30%). The following applies: yeast transport mutant growth, absorbance 615 nm, 18 h; stronger effect = higher value.
Assay [6] can be described thus: OD615 S. cerevisiae growth inhibition, permissive medium, pilot counter-assay, permissive growth control for S. cerevisiae lifespan shortening project (AID 705;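 active means growth inhibition above 25% in both replicates, a cutoff set 3 SD above the mean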). The following applies: OD615, 24 h, at 10 µM, stronger effect = higher value.
The nature of assay [7]: Restrictive medium S. cerevisiae growth inhibition, OD615, pilot screen of yeast lifespan reduction project, restrictive growth control (AID 706;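 active means growth inhibition above a set limit, 3 SD over mean compound inhibition, in both replicates, cut at about 43% in these data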;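 further: modified DeaD lifespan yeast strain shifted to restrictive glucose medium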). To be noted: OD615, 48 h, at 10 µM, stronger effect = higher value.
Assay [8] is described as follows: viability gain of MRP-1-high H69AR cells under doxorubicin, pilot screen, MRP-1 activator project, CellTiter-Glo, duplicate (AID 807;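 active means viability increase at or above a cutoff of the median across tested compounds plus 3 SD, cut at about 8.5% in these data, passing the limit was not always enough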;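 further: compound pretreatment 18-22 h then 72 h combined with doxorubicin; 0% = doxorubicin alone and 100% = vehicle without doxorubicin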). The following applies: H69AR viability with doxorubicin, CellTiter-Glo luminescence; at 10 µM; stronger effect = higher value.
The nature of assay [9]: growth suppression of beta-catenin knockout HCT116, pilot screen, human colon tumor cells (AID 823;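 active means cell viability at or below a set limit in both duplicate runs, the limit being the all-compound median minus 4 SD, cut at about 23% in these data, passing the limit was not always enough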;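 further: 0% = wells killed by 20 µM Hyamine and 100% = untreated DMSO cell wells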). The following applies: CellTiter-Glo, 60 h, at 10 µM, stronger effect = lower value.
Assay [10] in a line: growth suppression of PTEN-deleted HCT116, pilot screen, cell-based, HCT116 clonal line, CellTiter-Glo (AID 824;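 active means viability at or below 27.92% in each of two runs, the all-compound median minus 4 SD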;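 further: 0% = 20 µM Hyamine control and 100% = vehicle cell control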). To be noted: 60 h, at 10 µM, stronger effect = lower value.
Assay [11] is described as follows: inhibitors of the yeast RAM network, pilot screen, dse1pr::URA3 reporter, 5-FOA selection (AID 869).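 Further: 0% = DMSO wells with no growth and 100% = 10 µM 1-NA-PP1 with full growth; RAM network block rescues cells from 5-FOA so hits raise OD615 growth.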 The following applies: S. cerevisiae dse1pr::URA3 5-FOA growth, OD615, 2 d; at 10 µM; stronger effect = higher value; strain carries analog-sensitive mutant Cbk1 kinase.
The nature of assay [12]: RAM signaling pathway blockade in yeast – S. cerevisiae, Pdr1DBD-CYC8 efflux-inhibited sensitized strain, primary screen (AID 1298;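 active means RAM network inhibition above 8.4% in each of two replicates, 3 SD over the compound average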;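 further: 0% = DMSO untreated cells without growth and 100% = 10 µM 1-NA-PP1 full growth; higher means more yeast growth rescued from 5-FOA killing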). The following applies: S. cerevisiae cbk1-as DSE1-URA3 strain, 5-FOA growth OD615, 2 d; at 50 µM; stronger effect = higher value.
Assay [13] in a line: growth inhibitors of H69AR lung tumor, primary screen, human, duplicate replicates (AID 580;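 active means viability at or under a set limit in both replicates, limit being median viability minus 3 SD, cut at about 48% in these data, passing the limit was not always enough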;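 further: 100% = mean luminescence of untreated wells and 0% = no signal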). The following applies: H69AR lung tumor cells viability, ATP luminescence, 72 h; at 10 µM; stronger effect = lower value.
Setting [14] is: H69AR cells + 2 uM doxorubicin, measured here: viability with 2 uM doxorubicin, stronger effect = lower value.
[15] abbreviates: H69AR cells, compound alone cytotoxicity.

Molecules are shown by their SMILES. Results filed as inconclusive are left out. Calls of active or inactive are those of the source.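 How the source made its calls, unless noted: active means inhibition over a set limit, the all-compound mean plus 3 SD, in both replicate runs; inconclusive means over that limit in just one replicate run; inactive means at or under that limit in both runs.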

Take `CSC1=N/C(=C\C=C\c2cccs2)C(=O)S1`: the viability in assay [1] was 95% (inactive); in assay [2], 79.5% (inactive); in assay [3] (setting [14]), 67%; in [3] (setting [15]), 51.4%; in assay [9], 95% (inactive); in assay [10], 99.1% (inactive). Moreover, in [3] (H69AR cells + 2 uM doxorubicin), the differential viability (reversal) is -15.6% (inactive). Besides, the inhibition was -1.15% (inactive) in assay [4], -6.17% (inactive) in assay [5] and 1.66% (inactive) in assay [11]. Besides, the growth inhibition in [6] was -8% (inactive); in [7], 0.455% (inactive). For the same compound, in assay [8], the viability increase was -3.44% (inactive). Also, the RAM network inhibition in [12] is 6.92% (inactive).

Consider `O=C(Nc1ccncc1)c1cc2ccccc2o1`, for which the viability is 113% (inactive) in assay [1]; 101% (inactive) in [2]; 105% (inactive) in assay [13]; 91.1% in assay [3] (setting [14]); 105% in [3] (setting [15]); 95.7% (inactive) in [9]. Also, the viability in [10] is 95.9% (inactive). The differential viability (reversal) in [3] (H69AR cells + 2 uM doxorubicin) is 13.8% (inactive). The inhibition in [4] is -0.4% (inactive); in assay [5] it was -0.36% (inactive); in assay [11], 1.73% (inactive). The results for the growth inhibition in assay [6] and in [7] were -10.7% (inactive) and -6.96% (inactive), respectively. Also, in assay [8], the viability increase was -0.51% (inactive). The RAM network inhibition in assay [12] was 4.22% (inactive).

Regarding `Cc1cc(C)n2c(SCC(=O)Nc3cc(C)on3)nnc2n1`, the viability is 91.5% (inactive) in assay [1]; 104% (inactive) in assay [2]; 101% (inactive) in assay [13]; 79.2% in assay [3] (setting [14]); 101% in assay [3] (setting [15]); 102% (inactive) in assay [9]. In [10], the viability was 97.2% (inactive). Moreover, the differential viability (reversal) in [3] (H69AR cells + 2 uM doxorubicin) is 21.3% (inactive). Besides, the inhibition is -4.19% (inactive) in assay [4], 5.71% (inactive) in assay [5] and 1.88% (inactive) in assay [11]. Also, the growth inhibition in assay [6] was -7.78% (inactive); in assay [7] it was -16.6% (inactive). Moreover, in assay [8], the viability increase is 1.73% (inactive). Further, the RAM network inhibition in [12] was 3.63% (inactive).

In the case of `CCOc1ccc(NS(=O)(=O)c2cc(Cl)ccc2OC)cc1`, the viability in [1] was 102% (inactive); in [2], 91% (inactive); in assay [13] it was 70.8% (inactive); in assay [3] (setting [14]) it was 92.9%; in [3] (setting [15]) it was 70.8%; in [9], 75.1% (inactive). The viability in assay [10] was 76.2% (inactive). Besides, the differential viability (reversal) in [3] (H69AR cells + 2 uM doxorubicin) was -22.1% (inactive). In addition, the inhibition in assay [4] is -6.93% (inactive); in assay [5], -5.09% (inactive); in assay [11], 0.335% (inactive). The values for the growth inhibition in assay [6] and in assay [7] were -10.7% (inactive) and -13.3% (inactive), respectively. Besides, in [8], the viability increase is -2.64% (inactive). Moreover, the RAM network inhibition in [12] was 0.17% (inactive).

Consider `COc1cc(-c2nc(-c3ccncc3)no2)cc(OC)c1OC`, for which the viability is 100% (inactive) in assay [1]; 101% (inactive) in [2]; 89.1% (inactive) in assay [13]; 88% in assay [3] (setting [14]); 89.1% in assay [3] (setting [15]); 103% (inactive) in assay [9]. The viability in assay [10] is 99.3% (inactive). In addition, in assay [3] (H69AR cells + 2 uM doxorubicin), the differential viability (reversal) was 1.12% (inactive). The inhibition in assay [4] is -5.87% (inactive); in assay [5] it was -2.18% (inactive); in assay [11], 2.17% (inactive). Moreover, the growth inhibition in assay [6] was -1.17% (inactive); in [7], 11.1% (inactive). In assay [8], the viability increase was -2.77% (inactive). The RAM network inhibition in assay [12] was 3.72% (inactive).

As to `CCNc1ccc(C(=O)OCC)cc1NC(=O)c1cc(S(=O)(=O)N2CCOCC2)ccc1C`, the viability in [1] was 108% (inactive); in [2], 83.3% (inactive); in [13] it was 98.5% (inactive); in assay [3] (setting [14]), 90.5%; in assay [3] (setting [15]) it was 98.5%; in assay [10], 87.1% (inactive). For the same compound, the differential viability (reversal) in assay [3] (H69AR cells + 2 uM doxorubicin) is 8.02% (inactive). Further, the inhibition was 2.99% (inactive) in assay [4], 5.41% (inactive) in assay [5] and 0.96% (inactive) in [11]. Moreover, the results for the growth inhibition in assay [6] and in [7] were -9.95% (inactive) and -3.6% (inactive), respectively. Besides, the viability increase in [8] was -5.71% (inactive). The RAM network inhibition in [12] was 8.14% (inactive).

With `FC(F)(F)c1cc(-c2ccco2)nc(NCc2ccco2)n1`, the viability is 119% (inactive) in [1]; 101% (inactive) in assay [2]; 62.2% (inactive) in assay [13]; 77.8% in assay [3] (setting [14]); 62.2% in assay [3] (setting [15]); 59.1% (inactive) in [10]. Moreover, in [3] (H69AR cells + 2 uM doxorubicin), the differential viability (reversal) is -15.6% (inactive). Besides, the inhibition was -2.7% (inactive) in assay [4], 24.2% (inactive) in assay [5] and 1.14% (inactive) in assay [11]. Moreover, the growth inhibition in [6] was 3.24% (inactive); in assay [7], -11.4% (inactive). The viability increase in assay [8] is -6.31% (inactive). For the same compound, the RAM network inhibition in assay [12] was -0.41% (inactive).

As to `Cc1ccc(C(=O)Nc2c(C(=O)N3CCOCC3)cnn2-c2ccccc2)cc1`, the viability in [1] was 103% (inactive); in assay [2] it was 94.5% (inactive); in assay [13], 91.8% (inactive); in [3] (setting [14]), 75.3%; in [3] (setting [15]), 91.8%; in assay [9], 103% (inactive). Besides, in assay [10], the viability is 102% (inactive). Further, the differential viability (reversal) in assay [3] (H69AR cells + 2 uM doxorubicin) was 16.5% (inactive). In addition, the inhibition in assay [4] was -4.27% (inactive); in assay [5] it was -2.91% (inactive); in assay [11] it was 0.475% (inactive). Also, the growth inhibition in assay [6] is -7.86% (inactive); in [7], -9.73% (inactive). Besides, in assay [8], the viability increase was -1.89% (inactive). In addition, the RAM network inhibition in [12] is -1.3% (inactive).

As to `CC(C)C(CO)NC(=O)CC(=O)NC(CO)C(C)C` (configuration not stated), the viability was 93% (inactive) in assay [1]; 101% (inactive) in [2]; 103% (inactive) in assay [13]; 81.4% in [3] (setting [14]); 103% in assay [3] (setting [15]); 105% (inactive) in assay [9]. Also, the viability in assay [10] was 97.3% (inactive). Besides, the differential viability (reversal) in assay [3] (H69AR cells + 2 uM doxorubicin) is 21.4% (inactive). The inhibition in assay [4] was -4.8% (inactive); in assay [5] it was -0.91% (inactive); in [11], 2.15% (inactive). Also, the figures for the growth inhibition in assay [6] and in assay [7] were -4.75% (inactive) and -1.44% (inactive), respectively. For the same compound, the viability increase in assay [8] is -0.9% (inactive). Further, in assay [12], the RAM network inhibition is 6.33% (inactive).

By viability is commonly meant a read-out of living cells in per cent, often relative to untreated cells. The inhibition is the change of the read-out against control, counted positive when it falls.

For the origin of these results see PubChem BioAssay.
